High-throughput results: PubChem, National Center for Advancing Translational Sciences (NCATS)
The list is not random: actives were taken first. Their share in the collection is about 11%.
hNpr1 antagonist – Natriuretic polypeptide receptor (hNpr1) antagonism - Primary qHTS; AID 1347048, 2019; Atrial natriuretic peptide receptor 1 (Homo sapiens), P16066; 76,000 tested, 1.6% active; HEK293 hNpr1 GloSensor cGMP, ANP-stimulated luminescence; Potency, µM (top dose mostly 46.3 µM), for the others: top-dose activity change, negative = inhibition, usual class: inhibitors; calls by dose curve; also: nearly all actives have a fitted effect of over 60% in size
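Compound pre-incubated 30 min at room temperature on GloSensor-loaded HEK293 cells stably carrying hNpr1 and the pGS-40F cGMP biosensor. Stimulation uses hNppA at 0.1 nM final; luminescence is taken at baseline and 20 min post-agonist.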
NIH3T3 tox – Cytotoxic Profiling in NIH 3T3 Cell Line of Diverse Libraries Using Quantitative High-Throughput Screening; NIH 3T3 viability, CellTiter-Glo ATP luminescence, 48-72 h; 94,000 tested, 4.3% active; AID 1345082, 2018; Potency, µM (highest dose often 96.7 µM), for inactives: top-dose activity change, negative = cytotoxicity, usual class: inhibitors; also: nearly all actives have a fitted effect of over 55% in size
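Viability of NIH 3T3 cells after 48 or 72 hr compound treatment at 37 °C was assessed by CellTiter-Glo, with luminescence imaged following a 10 min room-temperature step.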
FLuc inh – Firefly luciferase inhibition profiling of diverse chemical library using quantitative high-throughput screening; 76,000 tested, 2.5% active; Luciferin 4-monooxygenase (Photinus pyralis), P08659; Potency, µM (doses to about 115 µM), actives largely listed as inhibitors; AID 1347043, 2019; purified P. pyralis luciferase, luminescence, biochemical; also: nearly all actives have a fitted effect of over 65% in size
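Inhibitors were tested against purified firefly luciferase in a biochemical, low-substrate format (both substrates at 10uM) and luminescence measured with a CCD imager.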
HEK cytotox – Cytotoxic Profiling in HEK 293 Cell Line of Diverse Libraries Using Quantitative High-Throughput Screening | HEK 293 viability, ATP luminescence (CellTiter-Glo), 48-72 h | Potency, µM (highest dose often 115 µM), for inactives: at the highest dose activity change, negative = cytotoxicity, usual class: inhibitors | 94,000 tested, 6.6% active; also: nearly all actives have a fitted effect of over 60% in size
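HEK 293 cells at 250 cells/well were exposed to compounds by pintool transfer for 48 or 72 hr at 37 degree Celsius, 5% CO2. Viability was read as ATP-coupled luminescence with CellTiter-Glo after 10 min at room temperature.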
Active calls of the source: *; [ ] = remark or other dose. Unless noted, calls follow the shape of the dose curve; as a rule, active = well fitted curve in the direction sought with a large enough effect; inconclusive = small, poorly fitted or top-dose-only effect, or another doubt; inactive = no such curve, though single readings can be large; an effect the other way counts as inactive or inconclusive. % is scaled to controls: 0 for no effect and ±100 for the full control effect; potency is read from the fitted curve at half-maximal effect.

For CN(c1ccccc1)c1cc(=O)c2ccnc(N3CCN(c4ccccn4)CC3)c2o1 the results were hNpr1 antagonist -13%[70.6 µM], NIH3T3 tox inconclusive, FLuc inh inactive and HEK cytotox 35µM*.
For C=CCC1(CO)CCCN(CC(=O)NC2CCCCC2)C1 (stereo not drawn) the results were hNpr1 antagonist 0%, NIH3T3 tox inactive, FLuc inh inactive and HEK cytotox -1%.
Screening COc1ccc(CC(=O)NC2CCCN(c3cc(-c4ccc(F)cc4)[nH]n3)C2)cc1 (stereo not drawn) returned hNpr1 antagonist -3%, NIH3T3 tox 0%, FLuc inh inactive and HEK cytotox -10%.
`O=C(c1n[nH]c2c1CCCCCC2)N1CCc2c(nc3cc(-c4ccccc4)[nH]n3c2=O)C1` gave hNpr1 antagonist inconclusive, NIH3T3 tox -7%, FLuc inh inactive and HEK cytotox -10%.
Screening Cc1ccc2c(c1)N1C(=O)OC[C@@H]1CCN(Cc1cccc(Cl)c1)C2 returned hNpr1 antagonist 0%[70.6 µM], NIH3T3 tox inconclusive, FLuc inh inactive and HEK cytotox inconclusive.
Screening COc1ccccc1-c1ccnc(N[C@H]2CO[C@H]3[C@@H]2OC[C@@H]3NS(C)(=O)=O)n1 returned hNpr1 antagonist 1%[70.6 µM], NIH3T3 tox -10%[174 µM], FLuc inh inactive and HEK cytotox inconclusive.
For CC(C)C(=O)N1CCC2(CC1)OC(=O)N(Cc1ccccc1)C2(C)c1ccccc1 (stereo not drawn) the results were hNpr1 antagonist -7%[70.6 µM], NIH3T3 tox 10µM*, FLuc inh inactive and HEK cytotox inconclusive.
Cc1cc2c(-c3ccc(CO)cc3)nc(-c3c(C)noc3C)cc2[nH]1 was read as hNpr1 antagonist -1%[70.6 µM], NIH3T3 tox 10µM*, FLuc inh inactive and HEK cytotox inconclusive.
`O=C(c1cccc(O)c1)N1CCCC(CCc2cccc(C(F)(F)F)c2)C1` (stereo not drawn) gave hNpr1 antagonist 2%, NIH3T3 tox inconclusive, FLuc inh inactive and HEK cytotox 40µM*.
`CN(C)[S+](=O)([O-])c1ccc2c(c1)OCCN(Cc1cccc(Cl)c1)C2` gave hNpr1 antagonist -23%[70.6 µM], NIH3T3 tox inconclusive, FLuc inh inactive and HEK cytotox 79µM*.
Screening CC(=O)Nc1cccc(-c2cc3c(ccn3C)c(C(=O)NCc3cccnc3)n2)c1 returned hNpr1 antagonist -21%[70.6 µM], NIH3T3 tox 25µM*, FLuc inh inactive and HEK cytotox inconclusive.
For COc1ccc(-c2cc3c(=O)n(CCNC(=O)c4cc(Cl)ccc4F)ccn3n2)cc1 the results were hNpr1 antagonist -20%, NIH3T3 tox -19%, FLuc inh inconclusive and HEK cytotox 79µM*.
For Cc1nc(CN2CC3(CCN(C)C3)c3cc(C(=O)NCc4ccccc4)ccc32)cs1 (stereo not drawn) the results were hNpr1 antagonist -7%[70.6 µM], NIH3T3 tox inconclusive, FLuc inh inactive and HEK cytotox 112µM*.
CN1CC(=O)N(C2CCCC2)Cc2c(NCc3cccc(C(F)(F)F)c3)ncnc21 was read as NIH3T3 tox inconclusive and HEK cytotox 35µM*.
For COc1ccccc1C(=O)NC1CCN(Cc2cccc(-c3ccccc3OC)c2)CC1 the results were NIH3T3 tox inconclusive and HEK cytotox 45µM*.
`Oc1ccccc1CN1CCOC[C@H]1c1ncc(-c2ccccc2)[nH]1` gave hNpr1 antagonist -16%[70.6 µM], NIH3T3 tox 100µM*, FLuc inh inactive and HEK cytotox inconclusive.
`COCCOC1CCN(C(C(=O)O)c2ccc(OC)c(F)c2)CC1` (stereo not drawn) gave hNpr1 antagonist 3%, NIH3T3 tox -1%, FLuc inh inactive and HEK cytotox -4%.
COc1ccc(-c2cc(N3CCCN(C(=O)c4ccc(Br)cc4)CC3)n[nH]2)cc1 was read as hNpr1 antagonist -6%, NIH3T3 tox inconclusive, FLuc inh inactive and HEK cytotox inconclusive.
For CCCCn1c(=O)c(C(=O)NCC2CCCCC2)nc2cccnc21 the results were NIH3T3 tox inconclusive and HEK cytotox 35µM*.
`O=C1NC2(CCN(Cc3cccc4ccccc34)CC2)COc2ccccc21` gave hNpr1 antagonist -2%, NIH3T3 tox inactive, FLuc inh inactive and HEK cytotox inactive.
CCc1cc(=O)n(CC(=O)Nc2cc(OC)c(OC)c(OC)c2)c(-c2ccccc2)n1 was read as hNpr1 antagonist inconclusive, NIH3T3 tox inconclusive, FLuc inh inactive and HEK cytotox 45µM*.
Screening CC(C)N1C(=O)CO[C@H]2CCN(Cc3ccncc3Cl)CC[C@@H]21 returned hNpr1 antagonist -24%[70.6 µM], NIH3T3 tox inconclusive, FLuc inh inactive and HEK cytotox inconclusive.
`Cc1noc(-c2nc(-c3cccc(Cl)c3)no2)n1` gave hNpr1 antagonist -4%, NIH3T3 tox 1%, FLuc inh inconclusive and HEK cytotox inconclusive.
`Cc1cc(C)cc(NC(=O)c2cc3n(n2)CC(c2ccc4c(c2)OCO4)OC3)c1` (stereo not drawn) gave hNpr1 antagonist -19%, NIH3T3 tox inconclusive, FLuc inh inactive and HEK cytotox 89µM*.
`COc1ccc(Nc2ccnc(N3CCCC(C(=O)NCCc4ccccc4F)C3)n2)cc1` (stereo not drawn) gave NIH3T3 tox inconclusive and HEK cytotox 22µM*.
CCN1C(=O)Cc2ccccc2C1C(=O)NCc1ccccc1C (stereo not drawn) was read as hNpr1 antagonist -11%, NIH3T3 tox 3%, FLuc inh inactive and HEK cytotox -8%.
Screening O[C@H]1CC[C@@H](Cc2cc(COc3ccccc3)on2)O[C@@H]1CN(CC1CC1)CC1CC1 returned hNpr1 antagonist -9%[70.6 µM], NIH3T3 tox inconclusive, FLuc inh inactive and HEK cytotox inconclusive.
`CCNC(=O)N1CCCC1c1nc(C2CCOCC2)no1` (stereo not drawn) gave hNpr1 antagonist -3%, NIH3T3 tox inactive, FLuc inh inactive and HEK cytotox 10%.
CCn1cc(-c2ccc(Cl)cc2)cc1C(=O)NCC(=O)OC was read as hNpr1 antagonist 2%, NIH3T3 tox inconclusive, FLuc inh 40µM* and HEK cytotox -33%.
Screening CN1C(=O)c2cccn2CC1CNS(=O)(=O)c1ccc(F)cc1 (stereo not drawn) returned hNpr1 antagonist 0%, NIH3T3 tox -8%, FLuc inh inactive and HEK cytotox inconclusive.
Screening O=C(C1CCCC1)N1CCc2nc(-c3ccccc3)nc(-c3ccc(Cl)cc3)c2C1 returned hNpr1 antagonist -13%, NIH3T3 tox inconclusive, FLuc inh inactive and HEK cytotox 35µM*.
